Shiga inhibitor = blocks Shiga toxin action in Vero cells; AID 2315; inhibition, % at 38.7 µM; hit rate 9.2% among 290,000; Vero cells, Shiga toxin protein synthesis inhibition reporter; in the data active = inhibition mostly above about 28%, no sharp cut-off; inactive = mostly below about 43%
CHX counter = counter-screen hit for Shiga toxin inhibitors, cycloheximide; cell reporter, cycloheximide protein synthesis inhibition counterscreen; max response, %; hit rate 12% among 300,000; AID 2314; in the data active = max response mostly above about 13%, no sharp cut-off; inactive = mostly below about 14%; note: read at 38.3 µM for the half of the compounds with a filed dose
Pf growth 48h = P. falciparum growth inhibition at 48 hours (one generation). AID 504832. Potency, µM (top dose mostly 28.7 µM), hits mostly inhibitors. hit rate 5.9% among 310,000. P. falciparum luciferase growth in erythrocytes, 48 h
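Erythrocytes infected with P. falciparum carrying an integrated firefly luciferase reporter (2% hematocrit, 0.1% parasitemia final) were exposed to compounds in RPMI 1640 with 0.5% Albumax at 37 C, 5% CO2. Growth inhibition was scored as reduced luminescence.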
Pf growth 96h = P. falciparum growth inhibition at 96 hours; hit rate 6.9% among 320,000; Potency, µM (titrated, usually from 28.7 µM), actives largely listed as inhibitors; AID 504834; P. falciparum luciferase reporter growth, 96 h
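Compounds incubated with erythrocytes infected by luciferase-expressing P. falciparum (2% hematocrit, 0.05% parasitemia final) for 96 hours, 37 C in 5% CO2. Growth inhibition scored as decreased luciferase luminescence.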
Sm TGR inh = blocks Schistosoma mansoni thioredoxin glutathione reductase. Q962Y6. purified TGR, DTNB reduction, TNB absorbance 405 nm. Potency, µM (titrated, usually from 114 µM), hits mostly inhibitors. hit rate 3% among 360,000. AID 485364; note: nearly all actives have a fitted effect of over 60% in size
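First, TGR (20 nM dispensed) and NADPH were mixed with compound. Second, a 15 min room-temperature incubation followed. Third, further NADPH and then DTNB were added to start the reaction. Finally, TNB absorbance was monitored kinetically.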
NS1 function inh = blocks influenza NS1 protein function; Potency, µM (series often up to 46.1 µM); hit rate 0.4% among 270,000; calls by dose curve; note: actives are rising curves; nearly all actives have a fitted effect of over 50% in size
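OD600 was taken as the measure of yeast growth restored by compound in an NS1-expressing S. cerevisiae strain. Cells had been washed out of glucose medium and diluted 1:100 into galactose -URA medium, pH 6.0.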
Hits are given with their value; . = inactive; ? = inconclusive; / = not tested or not shown. This is a sample that favours compounds with a hit; in the whole collection about 21% have one here. Unless noted, calls come from the whole dose curve; as a rule, active = well fitted curve in the direction sought with a large enough effect; inconclusive = small, poorly fitted or top-dose-only effect, or another doubt; inactive = no such curve, though single readings can be large; an effect the other way counts as inactive or inconclusive.

SMILES | Shiga inhibitor | CHX counter | Pf growth 48h | Pf growth 96h | Sm TGR inh | NS1 function inh
CCCSc1nsc(NC(=O)c2cccnc2OCC)n1 | . | . | . | . | . | .
CCOC(=O)C1=C(O)/C(=C\c2cc(C)n(-c3ccc(F)cc3)c2C)N=C1C | . | . | ? | . | 14µM | /
O=C(NNC(=O)c1cc(-c2ccccc2)n(-c2ccccc2)n1)c1cccc([N+](=O)[O-])c1 | . | . | . | . | . | .
N#CCC(=O)N/N=C/c1cc(Br)ccc1OCc1cccc2ccccc12 | . | . | 13.1µM | ? | . | .
O=C(O)CSc1ccc([N+](=O)[O-])cc1[N+](=O)[O-] | / | / | / | / | / | .
Cc1nc2ccccc2c(=O)n1NC(=O)c1ccc(Cl)cc1 | . | . | . | ? | . | .
O=C(OCC(=O)N1CCOCC1)c1ccccc1Br | 47 | 39 | . | . | . | .
O=C(Nc1cccc(F)c1)C1CCCN(S(=O)(=O)c2cccc3cccnc23)C1 (centres undefined) | . | . | 9.3µM | ? | . | .
CC(=O)OC(C)(C)C1Cc2cc3ccc(=O)oc3cc2O1 (centres undefined) | 45.4 | . | . | . | . | .
COc1ccccc1CCC(=O)Nc1ccc(C)cc1Cl | 90 | 55 | . | . | . | /
O=C(Nc1ccc(N2CCOCC2)cc1)c1cc(-c2ccncc2)nc2ccccc12 | . | . | ? | ? | . | .
COC(=O)c1c(-c2cc(C)ccc2C)csc1NC(=O)C1CC=CCC1C(=O)O (centres undefined) | . | . | . | . | / | .
O=C(Nc1ccccc1N1CCOCC1)c1ccc([N+](=O)[O-])o1 | . | . | . | . | . | .
OC1CCCN(Cc2cccc3ccccc23)C1 (centres undefined) | . | . | . | / | . | .
Cc1cc(=O)oc2c3c(cc(OCC(=O)Nc4ccc(CCO)cc4)c12)OC(C)(C)CC3 | . | . | ? | ? | . | .
CCN(CC)CCNC(=O)c1cc2c(=O)n(C)c3ccccc3c2n1C | . | . | / | . | . | .
CC1CCC(O)C/C1=C\C=C1/CCCC2(C)C1CCC2C(C)/C=C/C(C)C(C)C (centres undefined) | . | . | . | . | / | /
COC(=O)CCC(=O)OC1(C)C(=O)C=C2C=C(C3CC3)N(CC3CC3)C=C2C1=O (centres undefined) | . | . | 10µM | 4.1µM | . | .
COc1ccccc1S(=O)(=O)Cc1ccc(C(=O)NCc2ccco2)o1 | . | . | . | . | . | .
O=C1CC(C(=O)N2CCN(S(=O)(=O)c3cccc(F)c3)CC2)CN1Cc1ccccc1Cl (centres undefined) | / | / | ? | ? | . | /
COc1ccc(C(=O)OCc2cc(C)ccc2C)cc1S(=O)(=O)N1CCCC1 | / | / | 7.38µM | 10.4µM | . | /
Cc1ccc(C(=O)n2nc(-c3ccco3)nc2N)cc1 | . | . | . | . | ? | .
CCn1cc(C=C2C(=O)NC(=O)NC2=O)c2ccccc21 | . | . | . | . | ? | .
O=C(C[n+]1cc(-c2ccccc2)n2c1CCC2)Nc1nc(-c2ccccc2)cs1 | . | . | ? | ? | . | .
O=C(Cc1ccc(Br)cc1)N1CCN(Cc2ccccc2)CC1 | . | 18 | ? | ? | . | .
SMILES | Shiga inhibitor | CHX counter | Pf growth 48h | Pf growth 96h | Sm TGR inh | NS1 function inh
O=C(Nc1nnc(-c2ccco2)s1)C1CCCCC1 | 71 | 42 | . | ? | . | .
COc1ccc(C(=O)COC(=O)C(CCSC)NS(=O)(=O)c2ccc(Cl)cc2)cc1 (centres undefined) | . | . | . | . | . | .
C/C(=N\NC(=O)c1ccccc1)c1ccc(NC(=O)c2cccs2)cc1 | 106 | 23 | . | . | . | .
COc1ccccc1-n1c(SCC(=O)OC(C)C)nc2cccnc21 | . | . | ? | . | . | .
O=C(COC(=O)c1cc(S(=O)(=O)N2CCCC2)ccc1O)NCCc1ccccc1 | / | / | . | . | . | /
O=C(O)c1ccc(C2SCC(=O)N2Cc2ccco2)cc1 (centres undefined) | . | . | ? | . | . | .

Bioassay records as filed in PubChem.
